Consider eleven compounds from ChEMBL document CHEMBL3988442, “University of Dundee, Small-Polar-MMV Screening Library” (2021).

Common to all, as to parameters: scale not given: direction of the effect not stated beside the values
The target of assay [1] is Protein translocase subunit SecA (Escherichia coli (strain K12)) (UniProt P10408). Description: Assay to Identify E. coli SecA ATPase Inhibitors. It counts as functional. The following applies: 30 µM.
Assay [2] deals with T1, Ubiquitin-activating enzyme e1, putative (Leishmania donovani (strain BPK282A1)) (UniProt E9BSI1).
T1 sequence (whole entry): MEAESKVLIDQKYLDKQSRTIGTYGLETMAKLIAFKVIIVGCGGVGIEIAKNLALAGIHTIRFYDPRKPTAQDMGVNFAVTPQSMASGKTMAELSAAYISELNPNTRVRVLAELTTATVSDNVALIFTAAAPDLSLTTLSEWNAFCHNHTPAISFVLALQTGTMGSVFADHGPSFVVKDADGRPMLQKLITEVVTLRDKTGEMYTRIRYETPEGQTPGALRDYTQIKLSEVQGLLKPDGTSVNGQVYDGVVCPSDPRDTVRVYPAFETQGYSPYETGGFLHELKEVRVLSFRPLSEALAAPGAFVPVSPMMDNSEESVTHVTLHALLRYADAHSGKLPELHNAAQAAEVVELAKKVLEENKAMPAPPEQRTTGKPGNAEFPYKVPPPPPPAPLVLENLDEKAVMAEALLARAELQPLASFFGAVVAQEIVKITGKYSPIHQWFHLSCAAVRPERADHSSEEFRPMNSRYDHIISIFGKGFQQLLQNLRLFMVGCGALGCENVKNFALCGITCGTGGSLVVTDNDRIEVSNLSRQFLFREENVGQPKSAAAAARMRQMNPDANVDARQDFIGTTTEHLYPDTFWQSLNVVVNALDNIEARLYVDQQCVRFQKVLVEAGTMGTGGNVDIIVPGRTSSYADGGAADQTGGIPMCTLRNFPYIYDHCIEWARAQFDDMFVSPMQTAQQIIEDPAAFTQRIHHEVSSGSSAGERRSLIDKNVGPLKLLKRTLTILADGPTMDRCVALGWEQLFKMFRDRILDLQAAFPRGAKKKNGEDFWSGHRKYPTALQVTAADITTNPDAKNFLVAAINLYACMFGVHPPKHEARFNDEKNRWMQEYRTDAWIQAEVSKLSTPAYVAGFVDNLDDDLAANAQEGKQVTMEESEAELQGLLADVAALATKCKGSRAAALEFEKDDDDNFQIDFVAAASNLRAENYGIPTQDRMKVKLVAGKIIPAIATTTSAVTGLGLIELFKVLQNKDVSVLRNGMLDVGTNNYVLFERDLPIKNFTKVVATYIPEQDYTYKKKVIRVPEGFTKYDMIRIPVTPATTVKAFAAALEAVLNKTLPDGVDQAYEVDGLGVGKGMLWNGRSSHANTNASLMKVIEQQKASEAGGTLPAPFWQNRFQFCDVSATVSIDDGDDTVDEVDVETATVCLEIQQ
Nature of the assay: Leishmania donovani Ubiquitin Activating Enzyme (LdE1). It counts as functional. The following applies: 30 µM.

The target in assay [3] is Sialic acid-binding Ig-like lectin 9 (Homo sapiens) (UniProt Q9Y336). Nature of the assay: Hs-Siglec9 ALPHAscreen SOP 20170721. The following applies: 10 µM. (Alpha assays give light when donor and acceptor beads are brought close together.)
The subject of a further assay is Trypanosoma cruzi. Description: Trypanosoma cruzi phosphomannomutase and mannose-1-phosphate guanylyltransferase assay. It is filed as functional. The following applies: 10 µM.
Assay [4] addresses T2, Arginase-2, mitochondrial (Homo sapiens) (UniProt P78540).
T2 sequence (whole entry): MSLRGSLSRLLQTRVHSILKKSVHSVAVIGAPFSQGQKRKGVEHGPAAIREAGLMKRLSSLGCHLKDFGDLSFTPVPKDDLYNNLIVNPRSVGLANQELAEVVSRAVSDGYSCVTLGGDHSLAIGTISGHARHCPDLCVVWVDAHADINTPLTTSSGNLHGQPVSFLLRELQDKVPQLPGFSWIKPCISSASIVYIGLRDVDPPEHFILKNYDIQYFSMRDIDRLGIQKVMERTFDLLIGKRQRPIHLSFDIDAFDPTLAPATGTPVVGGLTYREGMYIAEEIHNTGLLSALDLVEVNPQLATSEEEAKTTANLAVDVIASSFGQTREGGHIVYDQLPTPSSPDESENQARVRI
Nature of the assay: in vitro enzyme assay to detect the production of urea directly proportional to the activity of Arginase II. Also: in the data most compounds retested in dose-response had high values. It is filed as functional. Particulars: 33.3 µM.

Assay [5] addresses T3, Proteasome subunit beta (Trypanosoma cruzi) (UniProt O96673).
T3 sequence (whole entry): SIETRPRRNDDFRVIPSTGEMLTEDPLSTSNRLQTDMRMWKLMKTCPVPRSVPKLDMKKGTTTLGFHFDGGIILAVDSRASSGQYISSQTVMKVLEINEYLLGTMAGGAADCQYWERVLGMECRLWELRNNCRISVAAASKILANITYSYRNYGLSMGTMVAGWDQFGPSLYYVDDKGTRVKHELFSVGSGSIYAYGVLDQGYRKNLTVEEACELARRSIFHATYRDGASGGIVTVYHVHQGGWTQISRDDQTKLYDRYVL
Description: Trypanosoma cruzi proteasome chymotrypsin-like activity (TcProtChymo) assay. Also: in the data most compounds retested in dose-response had high values. The following applies: 9.37 µM. It counts as functional.

The species entered for another assay is Homo sapiens. Description: To identify inhibition of the IFN signalling (Jak-Stat) pathway via expression of an eGFP reporter gene under the control of an IFN-stimulated response element (ISRE) containing MxA promoter. It is filed as functional. The following applies: 30 µM. For orientation: Reporter assays use an easily measured gene product as a stand-in for the process of interest.

Assay [6] has as its target T4, Tyrosyl-tRNA synthetase, putative (Trypanosoma cruzi (strain CL Brener)) (UniProt Q4DSP6).
T4 sequence (whole entry): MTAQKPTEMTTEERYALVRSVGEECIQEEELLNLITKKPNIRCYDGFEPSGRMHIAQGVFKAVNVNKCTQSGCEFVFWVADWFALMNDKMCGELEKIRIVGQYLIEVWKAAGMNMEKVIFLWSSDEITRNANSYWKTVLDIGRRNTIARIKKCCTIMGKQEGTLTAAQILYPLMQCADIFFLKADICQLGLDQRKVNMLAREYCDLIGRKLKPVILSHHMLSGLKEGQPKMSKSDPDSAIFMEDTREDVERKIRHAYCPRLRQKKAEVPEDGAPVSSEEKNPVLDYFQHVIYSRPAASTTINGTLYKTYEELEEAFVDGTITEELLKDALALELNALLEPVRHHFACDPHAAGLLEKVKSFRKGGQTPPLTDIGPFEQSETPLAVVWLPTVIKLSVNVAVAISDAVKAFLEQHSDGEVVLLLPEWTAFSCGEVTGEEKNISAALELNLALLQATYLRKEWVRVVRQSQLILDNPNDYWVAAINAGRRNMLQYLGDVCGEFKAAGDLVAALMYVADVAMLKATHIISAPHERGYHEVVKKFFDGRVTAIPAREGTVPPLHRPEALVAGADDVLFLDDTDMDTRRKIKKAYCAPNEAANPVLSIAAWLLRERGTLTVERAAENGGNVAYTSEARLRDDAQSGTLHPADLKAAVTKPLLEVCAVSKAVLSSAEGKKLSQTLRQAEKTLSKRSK
Description: Trypanosoma cruzi tyrosyl tRNA synthetase (TcYRS) _High Tyrosine SOP. Also: in the data most compounds retested in dose-response had high values. It is filed as functional. The following applies: 30 µM.

For assay [7], the target named is T4, Tyrosyl-tRNA synthetase, putative (Trypanosoma cruzi (strain CL Brener)). Description: Trypanosoma cruzi tyrosyl tRNA synthetase (TcYRS) SOP. It is filed as functional. The following applies: 30 µM.
The target in assay [8] is Chromo domain-containing protein 1 (Saccharomyces cerevisiae (strain ATCC 204508 / S288c) (Baker's yeast)) (UniProt P32657). Description: ScCHD-1 Enzyme Inhibition Assay. Also: in the data most compounds retested in dose-response had high values. It is filed as functional. Particulars: 30 µM.

SMILES strings stand for the structures. For some assays here: Potency and affinity values are given separately.

Chromo domain-containing protein 1 (Saccharomyces cerevisiae (strain ATCC 204508 / S288c) (Baker's yeast)), sequence (P32657 whole entry, the tested form may be a part): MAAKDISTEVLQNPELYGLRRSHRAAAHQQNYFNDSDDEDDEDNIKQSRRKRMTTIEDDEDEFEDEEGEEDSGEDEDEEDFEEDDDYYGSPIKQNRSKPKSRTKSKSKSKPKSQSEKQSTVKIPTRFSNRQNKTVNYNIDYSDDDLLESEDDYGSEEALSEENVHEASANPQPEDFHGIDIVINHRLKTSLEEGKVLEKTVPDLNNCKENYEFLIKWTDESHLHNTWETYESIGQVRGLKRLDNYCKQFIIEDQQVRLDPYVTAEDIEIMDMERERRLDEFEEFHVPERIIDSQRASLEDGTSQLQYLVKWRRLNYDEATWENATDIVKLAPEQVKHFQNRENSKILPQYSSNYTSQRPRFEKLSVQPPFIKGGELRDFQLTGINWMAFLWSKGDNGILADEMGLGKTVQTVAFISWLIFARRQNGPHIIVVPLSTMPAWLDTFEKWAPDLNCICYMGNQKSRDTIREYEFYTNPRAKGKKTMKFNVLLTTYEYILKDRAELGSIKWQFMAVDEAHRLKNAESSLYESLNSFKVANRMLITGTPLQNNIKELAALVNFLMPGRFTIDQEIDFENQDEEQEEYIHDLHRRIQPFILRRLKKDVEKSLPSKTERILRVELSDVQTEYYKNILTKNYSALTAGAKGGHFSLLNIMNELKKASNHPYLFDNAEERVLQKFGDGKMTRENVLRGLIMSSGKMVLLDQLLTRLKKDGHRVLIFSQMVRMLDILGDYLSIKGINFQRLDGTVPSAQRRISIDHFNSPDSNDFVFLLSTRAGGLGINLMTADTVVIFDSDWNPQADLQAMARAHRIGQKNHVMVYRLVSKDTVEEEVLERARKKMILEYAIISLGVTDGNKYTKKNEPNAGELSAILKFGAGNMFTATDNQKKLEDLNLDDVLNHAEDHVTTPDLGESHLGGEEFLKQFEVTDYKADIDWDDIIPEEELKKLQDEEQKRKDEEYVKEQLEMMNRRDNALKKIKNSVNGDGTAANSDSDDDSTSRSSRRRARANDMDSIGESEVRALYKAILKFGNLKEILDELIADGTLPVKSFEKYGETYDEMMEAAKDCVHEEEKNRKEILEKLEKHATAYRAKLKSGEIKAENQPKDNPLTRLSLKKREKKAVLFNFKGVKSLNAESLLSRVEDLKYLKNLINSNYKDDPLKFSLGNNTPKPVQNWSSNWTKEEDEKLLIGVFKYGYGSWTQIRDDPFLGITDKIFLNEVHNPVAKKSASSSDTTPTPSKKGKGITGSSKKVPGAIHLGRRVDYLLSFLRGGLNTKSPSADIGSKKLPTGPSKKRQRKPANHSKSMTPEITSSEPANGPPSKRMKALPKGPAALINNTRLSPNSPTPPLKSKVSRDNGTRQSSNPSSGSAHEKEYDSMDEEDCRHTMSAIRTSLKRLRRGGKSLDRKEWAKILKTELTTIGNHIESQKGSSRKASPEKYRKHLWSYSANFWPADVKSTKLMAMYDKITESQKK
Sialic acid-binding Ig-like lectin 9 (Homo sapiens), sequence (Q9Y336 whole entry): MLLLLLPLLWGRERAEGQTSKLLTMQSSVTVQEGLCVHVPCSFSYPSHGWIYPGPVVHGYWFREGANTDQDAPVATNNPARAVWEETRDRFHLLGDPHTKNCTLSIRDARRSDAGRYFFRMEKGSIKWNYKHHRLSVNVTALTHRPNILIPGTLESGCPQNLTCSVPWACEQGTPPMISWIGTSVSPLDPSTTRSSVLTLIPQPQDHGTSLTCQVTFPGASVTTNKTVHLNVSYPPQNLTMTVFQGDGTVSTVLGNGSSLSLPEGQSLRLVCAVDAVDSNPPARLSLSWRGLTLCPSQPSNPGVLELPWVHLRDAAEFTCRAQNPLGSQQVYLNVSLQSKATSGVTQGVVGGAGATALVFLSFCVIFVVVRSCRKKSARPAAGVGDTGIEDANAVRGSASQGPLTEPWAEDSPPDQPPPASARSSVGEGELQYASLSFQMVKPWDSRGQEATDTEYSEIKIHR
Protein translocase subunit SecA (Escherichia coli (strain K12)), sequence (P10408 whole entry): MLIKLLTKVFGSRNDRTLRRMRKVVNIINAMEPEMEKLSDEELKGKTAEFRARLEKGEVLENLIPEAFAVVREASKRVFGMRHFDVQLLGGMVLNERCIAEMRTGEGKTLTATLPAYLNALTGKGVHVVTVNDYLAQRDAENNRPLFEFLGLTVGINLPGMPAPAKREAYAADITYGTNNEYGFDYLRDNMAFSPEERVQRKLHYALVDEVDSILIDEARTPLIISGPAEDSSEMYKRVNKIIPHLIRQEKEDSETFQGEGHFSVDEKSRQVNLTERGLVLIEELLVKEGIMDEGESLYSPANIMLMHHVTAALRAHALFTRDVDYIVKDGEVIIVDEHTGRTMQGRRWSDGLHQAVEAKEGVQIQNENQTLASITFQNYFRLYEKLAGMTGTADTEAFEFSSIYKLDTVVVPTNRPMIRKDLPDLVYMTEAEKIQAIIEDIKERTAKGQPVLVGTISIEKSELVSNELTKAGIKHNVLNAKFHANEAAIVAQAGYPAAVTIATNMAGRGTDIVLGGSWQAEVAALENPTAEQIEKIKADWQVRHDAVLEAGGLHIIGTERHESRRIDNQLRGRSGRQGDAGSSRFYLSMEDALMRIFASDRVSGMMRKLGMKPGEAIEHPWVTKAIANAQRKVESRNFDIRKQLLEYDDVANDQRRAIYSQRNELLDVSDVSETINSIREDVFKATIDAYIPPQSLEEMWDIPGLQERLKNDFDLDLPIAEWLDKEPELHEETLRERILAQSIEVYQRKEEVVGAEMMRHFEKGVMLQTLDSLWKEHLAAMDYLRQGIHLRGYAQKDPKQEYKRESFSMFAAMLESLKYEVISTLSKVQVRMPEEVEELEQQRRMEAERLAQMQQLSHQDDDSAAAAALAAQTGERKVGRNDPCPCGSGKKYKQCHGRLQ

Take `CN(C)CCN1CCC2(CCN(C(=O)c3ccc(F)cc3)CC2)C1=O`: the Percent Effect is -1.6% in assay [1]; 14.3% in assay [2]; -0.427% in [3]; -5.44% in the assay on Trypanosoma cruzi; 2.28% in assay [4]; 16.7% in [5]. Besides, the Percent Effect was 12.2% in the assay filed under Homo sapiens, 10.6% in assay [6], 12.5% in assay [7] and -6.97% in [8].
Regarding `Cc1nsc(NC(=O)N2CCN(Cc3ccc(F)cc3)C(=O)C2)n1`, the Percent Effect is -3.7% in assay [1]; -10.8% in assay [2]; -0.0827% in assay [3]; -0.291% in the assay with Trypanosoma cruzi; 3.85% in assay [4]; 4.45% in assay [5]. Besides, the Percent Effect amounted to 5.1% in the assay listed under Homo sapiens, 2.66% in assay [6], 2.44% in [7] and 3.97% in assay [8].
Regarding `CC(NC(=O)c1cc(Br)c2c(c1)OCCO2)C(N)=O` (stereo not given), the Percent Effect was -7.52% in assay [1]; 18.7% in [2]; 6.37% in assay [3]; 5.82% in the assay with Trypanosoma cruzi; -3.55% in assay [4]; 17.9% in assay [5]. For the same compound, the Percent Effect turned out to be 0.842% in the assay listed under Homo sapiens, 2.63% in assay [6], 10.3% in [7] and 77.7% in assay [8].
As for `Cc1cnn(CC2CCCN2C(=O)c2ccc3nnc(C)n3c2)c1` (stereo not given), the Percent Effect in [1] was -1.55%; in [2] it was -5.13%; in assay [3], -9.94%; with Trypanosoma cruzi, 1.03%; in assay [4] it was 2.87%; in [5], 4.01%. For the same compound, the Percent Effect in the assay filed under Homo sapiens was 8.47%; in assay [6], -2.39%; in assay [7] it was -3.61%; in assay [8], -5.71%.
As to `c1ccc(-n2ncc(CNC3CCc4ncnn4C3)n2)cc1` (stereo not given), the Percent Effect in assay [1] is -1.79%; in [2], 10.3%; in [3], 0.298%; with Trypanosoma cruzi, 1.03%; in assay [4] it was 4.51%; in assay [5], 3.16%. Moreover, the Percent Effect in the assay filed under Homo sapiens was determined as 10%; in [6] it was 1.44%; in assay [7] it was 8.43%; in [8], 1.52%.
In the case of `O=C(NCc1ccccc1)[C@H]1C[C@@H]2CN(S(=O)(=O)C3CC3)C[C@H]1O2`, the Percent Effect was -3.6% in [1]; 1.3% in assay [2]; -4.1% in assay [3]; -3.99% with Trypanosoma cruzi; -1.22% in assay [4]; 14.4% in assay [5]. The Percent Effect worked out at 14.4% in the assay filed under Homo sapiens, 3.68% in assay [6], 7.69% in assay [7] and 1.77% in [8].
For `CC(C)N1CCN(C(=O)Nc2cnn(CC(N)=O)c2)CC1`, the Percent Effect in assay [1] was -3.33%; in assay [2], 17.9%; in [3] it was -17.7%; with Trypanosoma cruzi, 9.67%; in assay [4], 0%; in assay [5], 11.7%. In addition, the Percent Effect was 5.26% in the assay filed under Homo sapiens, -3.35% in assay [6], 22.9% in assay [7] and -6.52% in assay [8].
For `CCOc1c(Cl)cccc1NCc1cc(C)on1`, the Percent Effect in assay [1] is -0.827%; in assay [2], 12.8%; in assay [3], -8.13%; in the assay with Trypanosoma cruzi it was -1.6%; in [4], 2.05%; in assay [5] it was 15.1%. For the same compound, the Percent Effect in the assay listed under Homo sapiens is 25.9%; in assay [6], 8.13%; in [7] it was 22.9%; in [8] it was -1.3%.
On to `CCN(CC1CCOC1)C(=O)Nc1ccc(-n2cncn2)nc1` (stereo not given), for which the Percent Effect was -3.32% in [1]; 5.13% in assay [2]; -0.956% in assay [3]; -12.7% in the assay on Trypanosoma cruzi; 0% in [4]; 9.3% in assay [5]. Also, the Percent Effect is 5.11% in the assay listed under Homo sapiens, 4.31% in assay [6], 10.8% in assay [7] and -5.86% in assay [8].
Take `CCn1ccnc1CN1CCC(N(C)Cc2ncc(C)o2)C1` (stereo not given): the Percent Effect in assay [1] was -0.494%; in assay [2] it was 13.3%; in assay [3], -7.04%; with Trypanosoma cruzi, -3.21%; in [4] it was 3.1%; in assay [5] it was 12.5%. Further, the Percent Effect in the assay filed under Homo sapiens was 14.6%; in assay [6], 10%; in [7], 17.9%; in assay [8], -11.2%.
`O=C(Cc1c[nH]c2ccccc12)N1CCC(Nc2cccnn2)CC1`: the Percent Effect in assay [1] is -6.75%; in assay [2], 15.6%; in [3] it was 5.29%; in the assay with Trypanosoma cruzi, -4.1%; in assay [4], 3.07%; in assay [5], 5.96%. The Percent Effect in the assay filed under Homo sapiens is 5.15%; in [6], 7.84%; in assay [7], 16.5%; in assay [8], -5.46%.
